Pf growth 96h: Primary qHTS for delayed death inhibitors of the malarial parasite plastid, 96 hour incubation; P. falciparum luciferase reporter growth, 96 h; Potency, µM (titrated, usually from 28.7 µM), actives largely listed as inhibitors; 6.9% of 320,000 active; AID 504834, 2011
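Cell-based qHTS: luciferase-tagged P. falciparum in erythrocytes (2% hematocrit, 0.05% parasitemia final) incubated with compounds for 96 hours, 37 C, 5% CO2; luciferase detection reagent then added and luminescence measured.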
Cycloheximide cs: Cycloheximide Counterscreen for Small Molecule Inhibitors of Shiga Toxin; cell reporter, cycloheximide protein synthesis inhibition counterscreen; AID 2314, 2010; 12% of 300,000 active; max response, %; in the data active means max response mostly above about 13%, no sharp cut-off; inactive means mostly below about 14%; further: read at 38.3 µM for the half of the compounds with a filed dose
Pf growth 48h: Primary qHTS for delayed death inhibitors of the malarial parasite plastid, 48 hour incubation. P. falciparum luciferase growth in erythrocytes, 48 h. Potency, µM (highest dose often 28.7 µM), hits mostly inhibitors. 5.9% of 310,000 active. AID 504832, 2011
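A one-generation exposure of luciferase-tagged malaria parasites in RPMI 1640/Albumax erythrocyte culture, 37 C and 5% CO2. Inhibition is inferred from decreased luminescence after adding detection reagent.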
SARS PLpro yeast: qHTS of Yeast-based Assay for SARS-CoV PLP; S. cerevisiae expressing SARS-CoV PLpro, growth rescue; Potency, µM (top dose mostly 32.9 µM), usual class: activators; 0.19% of 330,000 active; AID 485353, 2010; calls by dose curve; further: nearly all actives have a fitted effect of over 55% in size
Shiga inhibitor: A qHTS for Small Molecule Inhibitors of Shiga Toxin; Vero cells, Shiga toxin protein synthesis inhibition reporter; inhibition, % at 38.7 µM; 9.2% of 290,000 active; in the data active means inhibition mostly above about 28%, no sharp cut-off; inactive means mostly below about 43%
AMA1-RON2 inh: qHTS for Inhibitors of AMA1-RON; Towards Development of Antimalarial Drug Lead: Primary Screen; Plasmodium falciparum AMA1 (3D7) - RON2 peptide interaction; AlphaScreen AMA1-biotinylated RON2 peptide binding; Potency, µM (top dose mostly 58.2 µM), most hits filed as inhibitors; 0.2% of 360,000 active; further: nearly all actives have a fitted effect of over 45% in size
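AMA1 (3D7) with his tag at 25 nM final met compounds first, then biotinylated RON2 peptide at 25 nM; detection used donor plus acceptor beads, 10 µg/mL apiece, read by AlphaScreen after 30 min at room temperature.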
Large screens that a line does not name were inactive. Hits are enriched below; roughly 19% of the tested compounds scored in any of these assays. Unless noted, the call rests on the fitted dose curve; in most records, active means well fitted curve in the direction sought with a large enough effect; inconclusive means small, poorly fitted or top-dose-only effect, or another doubt; inactive means no such curve, though single readings can be large; an effect the other way counts as inactive or inconclusive.

O=C(Cc1noc2ccccc12)Nc1ccccn1	Cycloheximide cs 54, Shiga inhibitor 88
Cc1cccc(C)c1NC(=O)/C(C#N)=C/c1ccsc1	Pf growth 96h inconclusive
CN(C)S(=O)(=O)N1CCC(Oc2cccc(C(=O)NC3CCCCC3)c2)CC1	none
CC1CC(C)CN(c2ncc3c(n2)CC(c2ccc(Cl)cc2)CC3=O)C1 (stereo not drawn)	none (no result: Pf growth 96h)
COc1ccc(-c2nn(-c3ccccc3)cc2/C=N/N2C(=O)CSC2=S)cc1	Cycloheximide cs 28.9 (no result: Pf growth 48h)
O=c1oc2ccccc2c(Nc2ccccc2)c1CN1CCCCC1	Pf growth 96h inconclusive, Pf growth 48h inconclusive
CC1(C)CC(=O)C2=C(C1)N(Cc1cccnc1)C(=O)C2(NC(=O)c1ccc(F)cc1)C(F)(F)F (stereo not drawn)	Pf growth 48h inconclusive
CCOC(=O)/C(=N/Nc1ccccc1)Sc1nnc(CCc2ccccc2)n1-c1ccccc1	none
O=S(=O)(c1cccs1)N1CN(Cc2ccccc2)c2nc3ccccc3nc21	Pf growth 96h inconclusive, Pf growth 48h inconclusive
O=C(CN1C(=O)NC2(CCCCCC2)C1=O)NCc1ccccc1Cl	none (no result: Pf growth 96h, Cycloheximide cs, Pf growth 48h, Shiga inhibitor)
C[C@@H](CN1C2=NC[C@H](Cc3ccc(O)cc3)N2C[C@H]1Cc1ccc(O)cc1)NC(=O)CCC1CCCCC1	Pf growth 96h 1.65µM, Pf growth 48h 7.38µM
CC(C)(C)c1ccc(-c2nnc(NC(=O)c3ccccc3)s2)cc1	none
COc1ccc(CNC(=O)COC(=O)CO/N=C(\C)c2ccc3c(c2)OCO3)cc1	none (no result: Cycloheximide cs, SARS PLpro yeast, Shiga inhibitor)
O=C(c1ccc(-c2nc3ccccc3s2)o1)N1CCN(c2ccccc2O)CC1	Pf growth 96h 5.2µM, Cycloheximide cs 37, Pf growth 48h inconclusive
CCc1cccc(C)c1NC(=O)Nc1ccc2c(c1)OCO2	none
COc1ccccc1C(=O)Nc1ccc(NC(=O)c2ccco2)cn1	Cycloheximide cs 27.6, Shiga inhibitor 89.9
Cc1ccc(NC(=O)c2cc(F)c(F)cc2Cl)nc1	Cycloheximide cs 58, Shiga inhibitor 49
Cc1cc(C(=O)CSc2nnc(-c3ccc(F)cc3)o2)c(C)n1CC1CCCO1 (stereo not drawn)	Pf growth 96h 13µM
Cc1ccc(NC(=O)CNc2ccccc2N2CCCC2=O)cc1S(=O)(=O)N1CCCCC1	Pf growth 96h 9.3µM, Pf growth 48h 10µM (no result: Cycloheximide cs, Shiga inhibitor)

From PubChem
